Assay outcomes: PubChem BioAssay, NMMLSC
FPR ligand – human FPR ligand, with FPRL1 counter-screen. inhibition, % (no concentration beside the values). FPR-expressing cells, fluorescent ligand binding, flow cytometry. actives 0.74% (n = 24,000). P21462
VLA-4 agonist – allosterically activates the human VLA-4 integrin. P13612. Jurkat cells, LDV-FITC binding, flow cytometry. activation, % at 10 µM (by protocol). 24,000 tested, under 10 active. AID 528;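 active = fluorescent ligand binding to cells raised by more than 40% of the manganese-induced maximum; inconclusive = compound's own fluorescence above 85% of the ligand control signal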
VLA-4 antagonist – inhibitors of LDV-FITC ligand binding to Mn2+-activated human VLA-4 integrin; P13612; Jurkat cells, LDV-FITC binding with Mn2+, flow cytometry; 100% = Mn2+-driven binding gain fully reversed; inhibition, % at 10 µM (by protocol); actives 0.2% (n = 24,000); AID 529;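 active = inhibition above 50%; inconclusive = compound itself fluorescent, judged against control cell fluorescence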
FPRL1 binder – ligands of human FPRL1, also counter-screen for FPR ligands. P25090. FPRL1-expressing cells, fluorescent ligand binding inhibition, flow cytometry. inhibition, % (concentration not given with the values). actives 0.3% (n = 24,000). AID 441
Autofluor Jurkat – counter-screen for VLA-4 integrin: compound autofluorescence in Jurkat cells; actives 0.61% (n = 24,000); flow cytometry; hits give high values; 1 = vehicle-only cell background; AID 576; fluorescence ratio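 (tested at 10 µM compound in the well)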;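 active = fluorescence ratio above 2.44, which is 1 plus 3 SD of all ratios; inconclusive = signal too bright to measure linearly, ratio around 10 or more; inactive = fluorescence ratio below 2.44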;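 also: green fluorescence of cells measured with 488 nm excitation and 530 nm emission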
Hits are given with their value; – = inactive; ? = inconclusive; · = not tested or not shown. This is a sample that favours compounds with a hit; in the whole collection about 1.4% have one here. Rule as the data show it, unless noted: active = inhibition above about 30%; inconclusive = no clear call, values can overlap the other calls; inactive = below that.

SMILES	FPR ligand	VLA-4 agonist	VLA-4 antagonist	FPRL1 binder	Autofluor Jurkat
O=S(=O)(Nc1ccc2c(c1)OCO2)c1ccc(Br)s1	–	–	–	–	–
O=C1CN(Cc2ccccc2)C(=NCc2ccco2)S1	–	–	–	–	–
CC1CCN(c2nc(-c3ccccc3)c(C#N)c(=O)[nH]2)CC1	34.8	–	–	–	–
CCOc1ccccc1NC(=O)CC1Nc2cc(C)c(C)cc2NC1=O (centres undefined)	–	?	?	–	4.89
COc1ccc(C)cc1NC(=O)C1CCCCC1C(=O)O (centres undefined)	32	·	·	–	·
COc1ccccc1-n1c(CNC(=O)c2ccco2)nnc1SCC(=O)Nc1ccc(F)cc1	47	–	–	–	–
CCCOc1ccc(C2C(C(=O)c3ccc(C)o3)=C(O)C(=O)N2Cc2cccnc2)cc1 (centres undefined)	52.2	–	–	–	–
N#CC1=C(N)SC(N)=C(C#N)C1CCc1ccccc1	–	?	?	–	2.9
O=C(C1=C(O)C(=O)N(Cc2ccccc2)C1c1ccncc1)c1ccco1 (centres undefined)	31.7	–	–	–	–
CC(C)OC(=O)c1cc(=O)[nH]c2ccccc12	–	–	–	–	–
COc1ccc2[nH]c(C)c(CN3CCCC(C)C3)c(=O)c2c1 (centres undefined)	–	–	–	–	–
Cc1cc(C(=O)CSc2nnc(-c3ccco3)o2)c(C)n1CC1COc2ccccc2O1 (centres undefined)	–	–	–	–	–
C=CCOc1ccc(C2C(C(=O)c3ccco3)=C(O)C(=O)N2Cc2cccnc2)cc1 (centres undefined)	–	–	–	–	–
CCOc1ccc(C2C(C(=O)c3ccco3)=C(O)C(=O)N2Cc2cccnc2)cc1 (centres undefined)	49.6	·	·	–	·
CCN1C=C(Cc2cccs2)C2=C(C1)C(c1cccs1)C(C#N)=C(N)O2 (centres undefined)	–	?	?	–	3.1
CC(C)CN(CC(C)C)C(=O)C12CCC(C)(C(=O)C1)C2(C)C (centres undefined)	–	–	–	–	–
CC(C)(C)NC(=O)C(c1ccco1)N(C(=O)Cn1nnc(-c2ccc(F)cc2)n1)c1ccccc1F (centres undefined)	–	–	–	–	–
CCOC(=O)CN1CC23C=CC(O2)C(C(=O)Nc2ccc(C(C)=O)cc2)C3C1=O (centres undefined)	–	–	–	–	–
COc1cc(C2C(C(=O)c3cccs3)=C(O)C(=O)N2Cc2ccco2)cc(OC)c1OC (centres undefined)	82.7	·	·	–	·
O=C(C1=C(O)C(=O)N(CC2CCCO2)C1c1cccnc1)c1ccco1 (centres undefined)	38.7	·	·	–	·
Cc1[nH]n2c(=O)cc(Cc3ccccc3)nc2c1C#N	–	–	–	–	–
CCN1CCN(Cc2ccc(NC(=O)Nc3cccs3)cc2)CC1	–	–	–	–	–
CCCCc1cc(=O)oc2c(CN3CCCC3)c(O)c(Cl)cc12	–	–	–	–	–
CCCCNC(=O)c1sc(=S)n2c1[nH]c(=O)c1ccccc12	88.9	?	?	–	–
Cc1nnc(N2C(=O)C(O)=C(C(=O)c3ccco3)C2c2ccc(F)cc2)s1 (centres undefined)	–	–	–	–	–
SMILES	FPR ligand	VLA-4 agonist	VLA-4 antagonist	FPRL1 binder	Autofluor Jurkat
COC(=O)c1nc2n(n1)C(c1cc(OC)ccc1OC)C(C(=O)OC1CCCCC1)=C(C)N2 (centres undefined)	–	?	?	–	–
COc1cccc(/C(O)=C2/C(=O)C(=O)N(Cc3cccnc3)C2c2ccco2)c1 (centres undefined)	33.8	·	·	–	·
Cc1nc2c(C#N)c[nH]n2c(=O)c1Cc1ccccc1	39.7	·	·	–	·
Cc1c(C)c2cc(Cl)c(O)c(CN3CCCCC3)c2oc1=O	38	–	–	50	–
COC(=O)C1Cc2c([nH]c3ccccc23)CN1 (centres undefined)	–	?	?	–	4.1
Cc1nc2c(C#N)c(C)[nH]n2c(=O)c1Cc1ccccc1	32.3	·	·	–	·
CCc1c(C)nc2c(C#N)c(C)[nH]n2c1=O	49.6	·	·	–	·
NC(=O)C1CCN(C(=O)C2CCN(S(=O)(=O)c3ccccc3)CC2)CC1	–	–	–	–	–
CNC(=O)c1nnn(Cc2ccccc2)c1NC(=O)C(F)(F)F	–	–	–	–	–
COc1ccc(C2C(C(=O)c3ccco3)=C(O)C(=O)N2CCOCCO)cc1OC (centres undefined)	–	·	·	–	·
COc1ccccc1-c1nnc(Nc2nc3c(OC)cccc3s2)o1	–	–	–	–	–
CCOC(=O)C1=C(CSc2nc(C)cc(C)c2C#N)OC(N)=C(C#N)C1c1cccs1 (centres undefined)	–	–	–	–	–
CCc1cc2c(=O)c(-c3cnn(-c4ccccc4)c3)c(C(F)(F)F)oc2c(CN(C)C)c1O	–	·	·	–	·
CCOC(=O)c1cc2c(=O)n3ccccc3nc2n(Cc2ccco2)c1=NC(=O)c1cccnc1	–	?	?	–	4.3
COc1cccc(C2C(C(=O)c3ccc(C)o3)=C(O)C(=O)N2CCCN(C)C)c1 (centres undefined)	–	–	–	–	–
CCOC(=O)c1ccccc1NC(=O)c1cn(CC)c2nc(C)ccc2c1=O	–	–	–	–	–
O=C(c1cnn2c1NC(c1ccco1)CC2C(F)(F)F)N1CCN(c2cccc(Cl)c2)CC1 (centres undefined)	–	–	–	–	–
O=S(=O)(Nc1cccc2ncccc12)c1cccs1	–	?	–	39	–
O=C(C1=C(O)C(=O)N(Cc2ccco2)C1c1cccnc1)c1cc2ccccc2o1 (centres undefined)	–	·	·	–	·
COc1ccc(CCNC(=O)CC2Nc3ccccc3NC2=O)cc1OC (centres undefined)	–	?	?	–	–
CCC(=O)N1CCNC(=O)C1CC(=O)Nc1ccc(C)c(Cl)c1 (centres undefined)	–	–	52.0	–	–
CC(NC(=O)CC1Nc2ccccc2NC1=O)c1ccccc1 (centres undefined)	–	–	–	–	–
CCOC(=O)CC(C#N)c1cn(C)c2ccccc12 (centres undefined)	–	?	?	–	2.78
COc1ccc(C2C(C(=O)c3ccco3)=C(O)C(=O)N2CCc2ccccc2)cc1OC (centres undefined)	80.3	·	·	–	·
CCCOc1ccc(C(CC(=O)O)NC(=O)C23CC4CC(CC(C4)C2)C3)cc1 (centres undefined)	·	–	113	·	–
CC(C)c1ccc(-c2nc(N3CCCCC3)[nH]c(=O)c2C#N)cc1	–	–	–	–	–
CCCCOc1ccc(CC(=O)NO)cc1	–	–	–	–	–
